Assay in all cases: DAPPL (digital affinity profiling via proximity ligation, sequencing); 10 mM Tris-HCl pH 7.5, 50 mM NaCl, 1 mM DTT, 4% glycerol, room temperature, 30 min; GST-TFs on glutathione beads, 16-mer random dsDNA library, 0.1% formaldehyde crosslink after washing; high values mean tight binding
Conditions in all cases: protein: recombinant; tags: N-terminal GST; dsDNA, one strand shown

One assay deals with T1, FLI1 (Homo sapiens, UniProt Q01543 1-452).
T1 sequence: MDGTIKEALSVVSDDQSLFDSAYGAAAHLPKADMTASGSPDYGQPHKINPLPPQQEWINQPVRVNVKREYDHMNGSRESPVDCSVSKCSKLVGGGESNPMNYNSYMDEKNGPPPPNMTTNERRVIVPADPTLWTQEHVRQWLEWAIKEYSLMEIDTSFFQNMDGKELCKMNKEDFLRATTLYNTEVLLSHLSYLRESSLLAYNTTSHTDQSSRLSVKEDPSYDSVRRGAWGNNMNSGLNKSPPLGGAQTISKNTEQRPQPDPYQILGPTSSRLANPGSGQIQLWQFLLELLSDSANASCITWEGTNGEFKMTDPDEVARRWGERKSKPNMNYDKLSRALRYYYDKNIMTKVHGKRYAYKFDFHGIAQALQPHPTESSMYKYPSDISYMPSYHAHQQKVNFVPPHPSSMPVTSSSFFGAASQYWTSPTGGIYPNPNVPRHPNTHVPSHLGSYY
A digest of the protocol: (§1)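 After expression in yeast as GST fusions, human transcription factors were bound to glutathione beads, DNA-barcoded and mixed with a tag-only sample. The pools were incubated with 200 nmole of a 16-mer random double-stranded DNA library in Tris/NaCl/DTT/glycerol buffer (30 min, room temperature), washed and crosslinked with 0.1% formaldehyde. Proximity ligation with BsaI/T4 ligase ran for 1 h at 37 °C, before PCR amplification and sequencing on an Illumina NextSeq500. Binding signal is a hexamer's read frequency for a factor divided by its frequency for the tag-only sample.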

A further assay concerns the target T2, ELK1 (Homo sapiens, UniProt P19419 1-428).
T2 sequence: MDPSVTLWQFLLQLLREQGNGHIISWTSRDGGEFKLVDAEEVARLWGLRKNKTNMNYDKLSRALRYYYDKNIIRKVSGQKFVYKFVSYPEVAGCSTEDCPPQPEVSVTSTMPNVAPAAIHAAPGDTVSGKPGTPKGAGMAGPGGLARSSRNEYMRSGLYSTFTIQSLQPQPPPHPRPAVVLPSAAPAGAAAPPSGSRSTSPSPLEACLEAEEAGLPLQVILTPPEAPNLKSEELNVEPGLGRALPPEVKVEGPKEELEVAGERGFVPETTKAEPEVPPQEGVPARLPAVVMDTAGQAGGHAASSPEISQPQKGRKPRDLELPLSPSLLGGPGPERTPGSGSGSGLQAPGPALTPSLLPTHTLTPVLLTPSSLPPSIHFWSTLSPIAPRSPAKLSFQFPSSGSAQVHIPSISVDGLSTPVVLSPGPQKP
The procedure, abridged: as §1

The target in a further assay is T3, GABPA (Homo sapiens, UniProt Q06546 1-454).
T3 sequence: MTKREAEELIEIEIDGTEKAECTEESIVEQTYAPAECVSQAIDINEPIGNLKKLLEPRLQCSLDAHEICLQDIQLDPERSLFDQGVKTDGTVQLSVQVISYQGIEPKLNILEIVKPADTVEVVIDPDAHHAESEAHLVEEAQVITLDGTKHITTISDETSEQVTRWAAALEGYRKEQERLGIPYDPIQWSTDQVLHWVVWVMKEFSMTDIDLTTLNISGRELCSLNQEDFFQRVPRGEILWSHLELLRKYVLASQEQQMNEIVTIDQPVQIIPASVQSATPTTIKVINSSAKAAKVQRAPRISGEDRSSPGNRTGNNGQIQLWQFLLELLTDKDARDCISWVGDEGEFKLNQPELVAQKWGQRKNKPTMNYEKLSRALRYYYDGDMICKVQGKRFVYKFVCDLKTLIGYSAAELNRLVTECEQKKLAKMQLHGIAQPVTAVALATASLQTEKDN
The procedure, abridged: as §1

In another assay the target is T4, ERG (Homo sapiens, UniProt P11308 1-479).
T4 sequence: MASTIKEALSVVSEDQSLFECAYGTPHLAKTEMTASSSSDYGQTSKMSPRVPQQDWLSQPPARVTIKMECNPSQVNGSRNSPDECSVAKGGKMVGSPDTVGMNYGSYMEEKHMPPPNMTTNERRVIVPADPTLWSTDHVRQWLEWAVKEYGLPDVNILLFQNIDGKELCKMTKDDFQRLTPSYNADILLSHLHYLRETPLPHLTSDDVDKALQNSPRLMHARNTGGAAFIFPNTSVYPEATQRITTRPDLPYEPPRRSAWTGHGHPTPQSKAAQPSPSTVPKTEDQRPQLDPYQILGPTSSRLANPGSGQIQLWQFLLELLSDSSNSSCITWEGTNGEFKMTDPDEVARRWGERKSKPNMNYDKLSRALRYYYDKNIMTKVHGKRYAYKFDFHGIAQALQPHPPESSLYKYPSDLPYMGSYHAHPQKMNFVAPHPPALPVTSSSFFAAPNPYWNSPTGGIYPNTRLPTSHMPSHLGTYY
The procedure, abridged: as §1

The target in a further assay is ELF1 (Homo sapiens, UniProt P32519 1-619). A digest of the protocol: as §1
Chain of ELF1 (P32519 whole entry): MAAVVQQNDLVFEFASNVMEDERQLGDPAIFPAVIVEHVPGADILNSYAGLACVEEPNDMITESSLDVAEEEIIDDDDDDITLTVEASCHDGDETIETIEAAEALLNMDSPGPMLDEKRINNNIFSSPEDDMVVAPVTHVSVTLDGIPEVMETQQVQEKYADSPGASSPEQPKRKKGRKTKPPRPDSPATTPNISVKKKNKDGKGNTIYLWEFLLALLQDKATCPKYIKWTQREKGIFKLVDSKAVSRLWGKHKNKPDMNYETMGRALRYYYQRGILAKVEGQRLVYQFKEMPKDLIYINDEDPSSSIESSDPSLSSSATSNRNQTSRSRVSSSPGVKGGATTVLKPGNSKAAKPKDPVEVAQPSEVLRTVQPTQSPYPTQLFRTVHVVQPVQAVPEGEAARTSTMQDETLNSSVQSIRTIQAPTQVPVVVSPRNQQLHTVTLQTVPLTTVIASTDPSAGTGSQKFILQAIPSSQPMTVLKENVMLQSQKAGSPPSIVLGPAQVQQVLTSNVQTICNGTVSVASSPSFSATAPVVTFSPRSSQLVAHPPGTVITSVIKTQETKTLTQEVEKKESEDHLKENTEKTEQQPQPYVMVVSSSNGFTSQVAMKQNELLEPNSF
The target of a further assay is T5, EHF (Homo sapiens, UniProt Q9NZC4 1-300).
T5 sequence: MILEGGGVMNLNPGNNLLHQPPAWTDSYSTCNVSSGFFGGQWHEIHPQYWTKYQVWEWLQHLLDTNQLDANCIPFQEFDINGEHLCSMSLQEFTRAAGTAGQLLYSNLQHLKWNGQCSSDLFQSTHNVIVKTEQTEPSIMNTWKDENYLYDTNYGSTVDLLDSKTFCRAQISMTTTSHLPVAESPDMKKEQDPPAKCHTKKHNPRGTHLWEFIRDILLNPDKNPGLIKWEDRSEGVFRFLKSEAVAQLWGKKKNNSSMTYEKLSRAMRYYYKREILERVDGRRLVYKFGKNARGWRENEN
The procedure, abridged: as §1

A further assay addresses SPI1 (Homo sapiens, UniProt P17947 1-270). The procedure, abridged: as §1
In the next assay the target is SPIB (Homo sapiens, UniProt Q01892 1-262). A digest of the protocol:
as §1

The target of another assay is T6, ELK3 (Homo sapiens, UniProt P41970 1-407).
T6 sequence: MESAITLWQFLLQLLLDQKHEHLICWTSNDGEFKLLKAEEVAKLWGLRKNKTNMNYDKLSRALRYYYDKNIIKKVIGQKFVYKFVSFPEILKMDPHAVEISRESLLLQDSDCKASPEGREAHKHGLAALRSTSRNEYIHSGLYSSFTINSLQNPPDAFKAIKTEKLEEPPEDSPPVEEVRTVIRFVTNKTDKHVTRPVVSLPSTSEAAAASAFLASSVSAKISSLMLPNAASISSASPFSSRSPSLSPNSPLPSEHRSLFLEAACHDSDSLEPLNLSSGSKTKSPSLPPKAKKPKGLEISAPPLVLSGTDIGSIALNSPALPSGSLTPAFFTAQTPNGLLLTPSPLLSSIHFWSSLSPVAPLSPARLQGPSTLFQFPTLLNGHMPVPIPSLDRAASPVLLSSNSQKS
The procedure, abridged:
as §1

Chain of SPIB (Q01892 whole entry): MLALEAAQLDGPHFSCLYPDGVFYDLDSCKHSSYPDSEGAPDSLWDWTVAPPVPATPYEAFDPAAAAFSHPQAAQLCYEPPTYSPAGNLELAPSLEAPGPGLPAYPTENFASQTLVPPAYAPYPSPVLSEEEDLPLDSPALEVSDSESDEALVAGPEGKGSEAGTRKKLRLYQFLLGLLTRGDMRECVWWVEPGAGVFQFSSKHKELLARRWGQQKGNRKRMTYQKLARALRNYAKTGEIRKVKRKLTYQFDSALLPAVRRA

CCGCCC: the binding signal with FLI1 is 1.33 fold enrichment (6-mer frequency, TF over GST control); with ELK1, 1.39 fold enrichment (6-mer frequency, TF over GST control); with GABPA it was 1.27 fold enrichment (6-mer frequency, TF over GST control); with ERG, 1.29 fold enrichment (6-mer frequency, TF over GST control); with ELF1 it was 1.35 fold enrichment (6-mer frequency, TF over GST control); with EHF, 1.29 fold enrichment (6-mer frequency, TF over GST control). Besides, the binding signal with SPI1 was 1.17 fold enrichment (6-mer frequency, TF over GST control); in the assay with SPIB, 1.19 fold enrichment (6-mer frequency, TF over GST control); with ELK3 it was 1.48 fold enrichment (6-mer frequency, TF over GST control).
As for CTCGTA, the binding signal in the assay with FLI1 is 1.31 fold enrichment (6-mer frequency, TF over GST control); in the assay with ELK1 it was 1.37 fold enrichment (6-mer frequency, TF over GST control); in the assay with GABPA, 1.3 fold enrichment (6-mer frequency, TF over GST control); with ERG it was 1.22 fold enrichment (6-mer frequency, TF over GST control); with ELF1, 1.32 fold enrichment (6-mer frequency, TF over GST control); with EHF it was 1.31 fold enrichment (6-mer frequency, TF over GST control). In addition, the binding signal in the assay with SPI1 was 1.39 fold enrichment (6-mer frequency, TF over GST control); in the assay with SPIB, 1.38 fold enrichment (6-mer frequency, TF over GST control); in the assay with ELK3, 1.36 fold enrichment (6-mer frequency, TF over GST control).
Take AAAAGA: the binding signal with FLI1 is 1.11 fold enrichment (6-mer frequency, TF over GST control); with ELK1 it was 1.19 fold enrichment (6-mer frequency, TF over GST control); with GABPA, 1.19 fold enrichment (6-mer frequency, TF over GST control); with ERG, 1.06 fold enrichment (6-mer frequency, TF over GST control); with ELF1 it was 1.06 fold enrichment (6-mer frequency, TF over GST control); in the assay with EHF, 1.2 fold enrichment (6-mer frequency, TF over GST control). Moreover, the binding signal is 1.5 fold enrichment (6-mer frequency, TF over GST control) with SPI1; 1.26 fold enrichment (6-mer frequency, TF over GST control) with SPIB; 1.11 fold enrichment (6-mer frequency, TF over GST control) with ELK3.
Turning to TATGCG, the binding signal with FLI1 is 1.5 fold enrichment (6-mer frequency, TF over GST control); in the assay with ELK1, 1.42 fold enrichment (6-mer frequency, TF over GST control); with GABPA, 1.35 fold enrichment (6-mer frequency, TF over GST control); with ERG, 1.31 fold enrichment (6-mer frequency, TF over GST control); with ELF1, 1.31 fold enrichment (6-mer frequency, TF over GST control); with EHF, 1.37 fold enrichment (6-mer frequency, TF over GST control). Besides, the binding signal with SPI1 was 1.32 fold enrichment (6-mer frequency, TF over GST control); with SPIB, 1.29 fold enrichment (6-mer frequency, TF over GST control); with ELK3, 1.39 fold enrichment (6-mer frequency, TF over GST control).
In the case of ATGGAC, the binding signal was 1.21 fold enrichment (6-mer frequency, TF over GST control) in the assay with FLI1; 1.22 fold enrichment (6-mer frequency, TF over GST control) with ELK1; 1.21 fold enrichment (6-mer frequency, TF over GST control) with GABPA; 1.16 fold enrichment (6-mer frequency, TF over GST control) in the assay with ERG; 1.26 fold enrichment (6-mer frequency, TF over GST control) with ELF1; 1.21 fold enrichment (6-mer frequency, TF over GST control) with EHF. The binding signal is 1.25 fold enrichment (6-mer frequency, TF over GST control) with SPI1; 1.38 fold enrichment (6-mer frequency, TF over GST control) with SPIB; 1.19 fold enrichment (6-mer frequency, TF over GST control) in the assay with ELK3.
Turning to TACAGG, the binding signal was 1.32 fold enrichment (6-mer frequency, TF over GST control) with FLI1; 1.16 fold enrichment (6-mer frequency, TF over GST control) with ELK1; 1.21 fold enrichment (6-mer frequency, TF over GST control) with GABPA; 1.22 fold enrichment (6-mer frequency, TF over GST control) with ERG; 1.13 fold enrichment (6-mer frequency, TF over GST control) with ELF1; 1.17 fold enrichment (6-mer frequency, TF over GST control) in the assay with EHF. Also, the binding signal in the assay with SPI1 is 1.12 fold enrichment (6-mer frequency, TF over GST control); with SPIB, 1.2 fold enrichment (6-mer frequency, TF over GST control); with ELK3 it was 1.03 fold enrichment (6-mer frequency, TF over GST control).
In the case of AGTACA, the binding signal was 1.13 fold enrichment (6-mer frequency, TF over GST control) in the assay with FLI1; 1.16 fold enrichment (6-mer frequency, TF over GST control) with ELK1; 1.12 fold enrichment (6-mer frequency, TF over GST control) in the assay with GABPA; 1.19 fold enrichment (6-mer frequency, TF over GST control) with ERG; 1.08 fold enrichment (6-mer frequency, TF over GST control) in the assay with ELF1; 1.13 fold enrichment (6-mer frequency, TF over GST control) in the assay with EHF. For the same sequence, the binding signal with SPI1 is 1.17 fold enrichment (6-mer frequency, TF over GST control); with SPIB, 1.07 fold enrichment (6-mer frequency, TF over GST control); with ELK3, 1.31 fold enrichment (6-mer frequency, TF over GST control).
For TAATGT, the binding signal is 1.15 fold enrichment (6-mer frequency, TF over GST control) in the assay with FLI1; 1.02 fold enrichment (6-mer frequency, TF over GST control) with ELK1; 1.08 fold enrichment (6-mer frequency, TF over GST control) with GABPA; 1.09 fold enrichment (6-mer frequency, TF over GST control) with ERG; 1.11 fold enrichment (6-mer frequency, TF over GST control) in the assay with ELF1; 1.07 fold enrichment (6-mer frequency, TF over GST control) in the assay with EHF. The binding signal was 1.06 fold enrichment (6-mer frequency, TF over GST control) with SPI1; 1.05 fold enrichment (6-mer frequency, TF over GST control) in the assay with SPIB; 1.09 fold enrichment (6-mer frequency, TF over GST control) with ELK3.
